This is an account of results in PMC4081100, “A DNA-binding-site landscape and regulatory network analysis for NAC transcription factors in Arabidopsis thaliana”.

GST-NTL6(1-168), sequence (Q9SCK6 1-168): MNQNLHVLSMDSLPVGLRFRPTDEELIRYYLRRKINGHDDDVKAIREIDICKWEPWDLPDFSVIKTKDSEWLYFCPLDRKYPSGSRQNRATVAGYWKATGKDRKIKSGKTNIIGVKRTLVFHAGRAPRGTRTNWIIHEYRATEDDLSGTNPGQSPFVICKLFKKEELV

In one assay the target is GST-NTL6(1-168) (Arabidopsis thaliana, UniProt Q9SCK6 1-168). Briefly: universal protein binding microarray (PBM); transcription factors of Arabidopsis thaliana; high values mean tight binding. To be noted: protein: recombinant; tags: GST; chain copies: 2; dsDNA, one strand shown. Summed up:
(§1)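 For zinc-finger proteins, zinc acetate was added while GST-tagged NAC-domain, full-length or DNA-binding-domain proteins were induced in cells. Purification used glutathione–Sepharose 4B, and quantification used A280 or anti-GST western blot. Custom all-10-mer Agilent 4 × 180K arrays, made double-stranded by primer extension, each received a protein at 200 to 500 nM final in duplicate. Scoring covered gapped and ungapped 8-mers, with binding given as the normalised enrichment score (E-score).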
Take CGAAGTCA: the binding signal came out at 0.0962 E-score.

With AAAGTCTT, the binding signal was found to be 0.0508 E-score.

With GAAGGTCA, the binding signal came to 0.116 E-score.

With TGACTGCA, the binding signal is 0.0778 E-score.

In the case of GGAAGTCA, the binding signal was found to be 0.132 E-score.

With AGGTCAAT, the binding signal was determined as 0.137 E-score.

For a further assay, the target named is T1, GST-ANAC019 NAC domain (Arabidopsis thaliana, UniProt Q9C932 14-162).
T1 sequence: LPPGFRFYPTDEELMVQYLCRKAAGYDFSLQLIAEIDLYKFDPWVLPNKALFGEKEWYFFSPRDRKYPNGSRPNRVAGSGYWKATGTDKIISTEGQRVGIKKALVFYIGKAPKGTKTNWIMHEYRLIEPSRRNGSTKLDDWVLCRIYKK
The description is as above. To be noted: protein: recombinant; tags: GST; chain copies: 2; dsDNA, one strand shown. Summed up:
as §1
Turning to GCGTTGAC, the binding signal amounted to 0.0691 E-score.

Take GAAGACCA: the binding signal amounted to 0.0558 E-score.

As for GTAGGTCA, the binding signal came to 0.129 E-score.

On to GGTGGTCA, for which the binding signal was 0.0992 E-score.

Consider CTGACCAC, for which the binding signal was 0.0574 E-score.

Turning to GCTGACCA, the binding signal came to 0.0761 E-score.

With CACGGTCA, the binding signal worked out at 0.052 E-score.

Consider GACCAAGA, for which the binding signal was 0.0567 E-score.

With GAGTCAAC, the binding signal was determined as 0.14 E-score.

Regarding CAGTCAGA, the binding signal worked out at 0.0745 E-score.

Consider GTGTCAAC, for which the binding signal worked out at 0.0933 E-score.

In the case of GAAAAGTC, the binding signal was 0.139 E-score.

Regarding CCGTTGAC, the binding signal is 0.157 E-score.

In the case of GGTCAAGA, the binding signal came to 0.09 E-score.

Take CAGTTGAC: the binding signal was found to be 0.135 E-score.

In the case of TGACCCCA, the binding signal worked out at 0.0651 E-score.

In the case of CGTTGACC, the binding signal came out at 0.0797 E-score.

For CCGTCAAC, the binding signal was 0.0816 E-score.

With AGTCAGAC, the binding signal worked out at 0.0719 E-score.

For the sequence GGAAGTCA, the binding signal amounted to 0.0521 E-score.

Another assay addresses T2, GST-ANAC055(1-171) (Arabidopsis thaliana, UniProt Q9LDY8 1-171).
T2 sequence: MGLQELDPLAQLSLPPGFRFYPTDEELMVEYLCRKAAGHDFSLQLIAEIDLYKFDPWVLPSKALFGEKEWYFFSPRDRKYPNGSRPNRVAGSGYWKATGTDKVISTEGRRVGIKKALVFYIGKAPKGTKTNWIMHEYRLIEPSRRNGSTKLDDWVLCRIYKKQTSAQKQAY
Described as above. To be noted: protein: recombinant; tags: GST; chain copies: 2; dsDNA, one strand shown. Summed up: as §1
For the sequence ACTTGACT, the binding signal was determined as 0.0752 E-score.

Regarding AAAGTCTT, the binding signal was found to be 0.109 E-score.

With GAATTGAC, the binding signal worked out at 0.0993 E-score.

Consider GTTTGACA, for which the binding signal is 0.0647 E-score.

Regarding TCGTCAAA, the binding signal was determined as 0.0878 E-score.

Take CAGTTGAC: the binding signal was found to be 0.0582 E-score.

Turning to TGACTGCA, the binding signal was 0.0624 E-score.

For GACTTGAC, the binding signal came out at 0.11 E-score.

As for ATTTGACC, the binding signal is 0.079 E-score.

As for AGGTCAAT, the binding signal was 0.0969 E-score.

As for CTCGTCAA, the binding signal worked out at 0.0602 E-score.

The next assay addresses T3, GST-ATAF1 NAC domain (Arabidopsis thaliana, UniProt Q39013 7-158).
T3 sequence: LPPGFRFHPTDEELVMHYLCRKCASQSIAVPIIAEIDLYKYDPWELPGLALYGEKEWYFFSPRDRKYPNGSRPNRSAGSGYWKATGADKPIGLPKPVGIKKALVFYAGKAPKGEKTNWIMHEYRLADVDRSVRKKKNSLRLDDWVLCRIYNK
The description is as above. As to conditions: protein: recombinant; tags: GST; chain copies: 2; dsDNA, one strand shown. Summed up:
as §1
Turning to CGTTTGAC, the binding signal turned out to be 0.0858 E-score.

For the sequence AGTCAATG, the binding signal is 0.0527 E-score.

With ACTTGACT, the binding signal was 0.186 E-score.

On to GAAAAGTC, for which the binding signal is 0.137 E-score.

For GAATTGAC, the binding signal turned out to be 0.092 E-score.

As for GTTTGACA, the binding signal stood at 0.101 E-score.

Turning to TCGTCAAA, the binding signal came to 0.0946 E-score.

CAGTTGAC: the binding signal came out at 0.112 E-score.

For GCAGTCAA, the binding signal was determined as 0.0666 E-score.

As to GAAAGTCA, the binding signal was 0.0574 E-score.

Regarding TGACTGCA, the binding signal is 0.0918 E-score.

For the sequence GACTTGAC, the binding signal came out at 0.199 E-score.

In the case of GATTTGAC, the binding signal was determined as 0.122 E-score.

On to AGGTTGAC, for which the binding signal is 0.13 E-score.

For GTTGACGA, the binding signal stood at 0.0784 E-score.

For CTCGTCAA, the binding signal was 0.0515 E-score.

A further assay has as its target T4, GST-ANAC092(1-285) full length (Arabidopsis thaliana, UniProt Q9FKA0 1-285).
T4 sequence: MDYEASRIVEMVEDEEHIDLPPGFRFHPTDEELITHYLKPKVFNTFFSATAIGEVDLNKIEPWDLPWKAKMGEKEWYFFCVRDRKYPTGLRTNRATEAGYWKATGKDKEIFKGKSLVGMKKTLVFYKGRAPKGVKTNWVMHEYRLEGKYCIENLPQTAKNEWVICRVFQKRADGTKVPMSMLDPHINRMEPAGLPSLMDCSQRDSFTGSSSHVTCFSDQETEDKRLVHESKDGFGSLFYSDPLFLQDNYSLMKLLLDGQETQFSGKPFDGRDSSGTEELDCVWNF
Described as above. As to conditions: protein: recombinant; tags: GST; chain copies: 2; dsDNA, one strand shown. Summed up: as §1
Take ACTTGACT: the binding signal was 0.0808 E-score.

With GAATTGAC, the binding signal was 0.0675 E-score.

For the sequence CCGTTGAC, the binding signal came out at 0.0578 E-score.

Turning to GGTCAAGA, the binding signal was 0.0594 E-score.

Take GAAAGTCA: the binding signal is 0.0781 E-score.

Regarding GACTTGAC, the binding signal was 0.0614 E-score.

Consider GGAAGTCA, for which the binding signal came out at 0.0837 E-score.

The target of another assay is T5, GST-NAP(1-166) (Arabidopsis thaliana, UniProt O49255 1-166).
T5 sequence: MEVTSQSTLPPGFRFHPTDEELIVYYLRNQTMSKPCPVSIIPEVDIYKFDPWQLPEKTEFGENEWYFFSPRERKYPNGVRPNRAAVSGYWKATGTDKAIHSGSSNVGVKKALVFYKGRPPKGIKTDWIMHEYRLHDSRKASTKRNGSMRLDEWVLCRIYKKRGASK
The description is as above. As to conditions: protein: recombinant; tags: GST; chain copies: 2; dsDNA, one strand shown. Summed up: as §1
On to GCGTTGAC, for which the binding signal stood at 0.116 E-score.

With CGTTTGAC, the binding signal stood at 0.0589 E-score.

Consider GTGTCAAC, for which the binding signal is 0.0561 E-score.

Take GAAAAGTC: the binding signal stood at 0.145 E-score.

As for CCGTTGAC, the binding signal is 0.126 E-score.

Turning to CAGTTGAC, the binding signal was found to be 0.0525 E-score.

As to GCAGTCAA, the binding signal was determined as 0.0815 E-score.

In the case of CGTTGACC, the binding signal is 0.0594 E-score.

Take CTCGTCAA: the binding signal was found to be 0.0553 E-score.

A further assay concerns the target T6, GST-NST2(1-184) (Arabidopsis thaliana, UniProt Q9M274 1-184).
T6 sequence: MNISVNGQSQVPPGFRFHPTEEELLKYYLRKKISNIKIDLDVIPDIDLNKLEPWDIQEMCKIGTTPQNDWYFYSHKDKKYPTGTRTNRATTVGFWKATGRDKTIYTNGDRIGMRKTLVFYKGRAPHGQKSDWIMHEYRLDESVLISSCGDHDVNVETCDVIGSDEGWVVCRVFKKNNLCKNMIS
The description is as above. To be noted: protein: recombinant; tags: GST; chain copies: 2; dsDNA, one strand shown. Summed up: as §1
As to CGTTTGAC, the binding signal stood at 0.0861 E-score.

As for AGTCAATG, the binding signal amounted to 0.0628 E-score.

In the case of ACTTGACT, the binding signal was 0.0742 E-score.

Regarding GAAAAGTC, the binding signal was found to be 0.0971 E-score.

Consider GAATTGAC, for which the binding signal was 0.0714 E-score.

In the case of GTTTGACA, the binding signal was 0.0521 E-score.

Regarding TCGTCAAA, the binding signal came to 0.0744 E-score.

On to GGTCAAGA, for which the binding signal was 0.08 E-score.

In the case of CAGTTGAC, the binding signal was 0.0574 E-score.

For another assay, the target named is T7, GST-NTL8 NAC domain (Arabidopsis thaliana, UniProt Q9XIN7 14-156).
T7 sequence: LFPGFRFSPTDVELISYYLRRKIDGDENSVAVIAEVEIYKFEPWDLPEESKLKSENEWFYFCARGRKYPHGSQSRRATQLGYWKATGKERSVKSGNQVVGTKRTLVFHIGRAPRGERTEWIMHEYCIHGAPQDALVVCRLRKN
Described as above. To be noted: protein: recombinant; tags: GST; chain copies: 2; dsDNA, one strand shown. Summed up:
as §1
Consider GTAGGTCA, for which the binding signal was determined as 0.0647 E-score.

In the case of CGAAGTCA, the binding signal was 0.132 E-score.

As to CACGGTCA, the binding signal came to 0.063 E-score.

Regarding GAAAAGTC, the binding signal worked out at 0.19 E-score.

For GAATTGAC, the binding signal was determined as 0.051 E-score.

In the case of GAAGGTCA, the binding signal amounted to 0.0878 E-score.

With GCAGTCAA, the binding signal was 0.0556 E-score.

CGTTGACC: the binding signal is 0.123 E-score.

Consider GACTTGAC, for which the binding signal came out at 0.0707 E-score.

In the case of GGAAGTCA, the binding signal was determined as 0.0895 E-score.
